# From PubChem
# Rows were chosen to be rich in hits. Some 12% of all compounds tested hit in one or more screens of this group.
# ROMK primary: modulators of human ROMK potassium channel. hit rate 2% among 130,000. Tet-inducible ROMK, thallium flux fluorescence; actives lie on both sides. P48048. B-score at 10 µM;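 active = signal ratio slope over the read window, or its plate-corrected B-score, at least 3 SD from the plate mean, either direction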;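 note: B-score of the F/F0 ratio slope over 7 to 12 s after thallium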
# Target sequence (P48048 whole entry, looked up): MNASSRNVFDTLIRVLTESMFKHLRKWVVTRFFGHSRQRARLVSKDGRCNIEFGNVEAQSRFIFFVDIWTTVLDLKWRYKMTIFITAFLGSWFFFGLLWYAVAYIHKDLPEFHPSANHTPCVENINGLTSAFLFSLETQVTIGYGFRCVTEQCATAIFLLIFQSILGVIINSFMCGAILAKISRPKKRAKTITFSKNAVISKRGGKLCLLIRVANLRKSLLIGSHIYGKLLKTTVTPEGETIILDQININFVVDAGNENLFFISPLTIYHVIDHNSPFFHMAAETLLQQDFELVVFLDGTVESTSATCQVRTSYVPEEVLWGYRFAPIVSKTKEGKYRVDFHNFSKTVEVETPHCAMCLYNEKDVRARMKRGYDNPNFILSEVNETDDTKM
# INS promoter inh: TRM-6 insulin promoter activity inhibition. TRM-6 cells (human fetal islet line), insulin promoter-eGFP reporter, imaging; reporter expression induced with tamoxifen. inhibition, % at 2 µM. hit rate 0.9% among 130,000. AID 1273;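 active = inhibition above the mean plus 3 SD, with well images judged a real hit on visual review, cut at about 60% in these data, passing the limit was not always enough; inconclusive = inhibition over the cutoff but images rejected on review; inactive = inhibition not above the cutoff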
# Lmaj promast: reduces viability of Leishmania major promastigotes; resazurin fluorescence viability; inhibition, % at 10 µM; hit rate 9% among 200,000; in the data active = inhibition above about 50%;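 note: promastigotes grown with compound for 44 hours at 28 °C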
# Ins promoter up: MIN6 insulin promoter up-regulation; MIN6 insulin promoter-GFP reporter, high-content imaging; hits give high values; z-score at 5 µM; hit rate 0.3% among 190,000;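 active = z-score above 3 at 5 µM with at least 500 cells counted in the well; inconclusive = wells under 500 cells, flagged as cytotoxic or low count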
# WT yeast gro inh: growth inhibition of WT yeast, mitochondrial fusion screen | AID 1362 | inhibition, % at 10 µM | mitochondrial fusion phenotypic screen, WT strain | hit rate 2.1% among 190,000; in the data active = inhibition above about 58%; tested in S. cerevisiae
# Cl transport mod: modulators of human KCC2 chloride dependent transport; B-score of Tl+ flux slope (higher = more flux/activation; lower = inhibition) at 10 µM; Q9H2X9; KCC2 cells, thallium flux FluoZin-2 fluorescence; AID 1456; hit rate 2.2% among 190,000;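 active = thallium flux slope and its plate-corrected score both differing from the plate sample mean at a set confidence after two filtering rounds, in either direction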;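 note: slope of fluorescence scaled to starting intensity during 10 to 20 s after thallium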
# KCC2 sec1: confirmation of human KCC2 transport modulators. normalised thallium flux (F/F0 slope) at 10 µM. HEK293-KCC2, thallium flux, FluoZin2 fluorescence; hits give high values. AID 1713. hit rate 15% among 3,700. shares compounds with Cl transport mod;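 active = thallium flux slope above the same plate's solvent-only control mean plus 3 SD; inconclusive = the two replicate wells disagree; inactive = no significant difference from solvent-only control wells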
# KCC2 bumet counter: thallium flux despite bumetanide block in KCC2 cells, secondary assay 3 | shares compounds with Cl transport mod | HEK293-KCC2 + bumetanide/ouabain, thallium flux FluoZin2; hits give high values | normalized thallium flux at 10 µM | hit rate 49% among 3,700 | AID 1714;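 active = thallium entry rate above the same plate's blocked-transporter control wells by more than 3 SD; inconclusive = the two repeat wells disagree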;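 note: raw slope of fluorescence over initial fluorescence between 10 and 20 s after thallium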
# KCC2 sec2: confirmation of human KCC2 transport modulators. normalized thallium flux at 10 µM. HEK293-KCC2, thallium flux FluoZin2 fluorescence; actives lie on both sides; F/F0 rise rate, 10–20 s post-thallium. AID 1715. shares compounds with Cl transport mod. hit rate 23% among 3,700;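 active = thallium flux slope more than 3 SD above or below the plate's solvent-only control mean, mostly below; inconclusive = the two repeat wells disagreed; inactive = no significant shift from solvent-only controls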
# HEK293 Tl flux: acts in parental HEK cells, KCC2 counter-screen | shares compounds with Cl transport mod | HEK293 parental cells, thallium flux FluoZin2, ouabain; baseline-ratio fluorescence slope, 10–20 s after thallium | thallium flux rate (normalised fluorescence) at 10 µM | hit rate 46% among 3,700 | AID 1716;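 active = thallium flux rate significantly above the same plate's solvent-only control wells, beyond their mean plus 3 SD; inconclusive = the two replicate wells gave conflicting results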
# KCC2 ouabain: confirmation of human KCC2 modulators with ouabain; shares compounds with Cl transport mod; HEK293-KCC2, thallium flux FluoZin2 fluorescence; bidirectional: low = inhibitor, high = activator; raw Tl+ flux slope (below DMSO = inhibition, above = activation) at 10 µM; hit rate 48% among 3,700;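 active = thallium flux slope beyond 3 SD from same-plate DMSO control mean in most replicates, usually higher, sometimes lower; inconclusive = repeat tests gave conflicting results; inactive = no significant difference from controls in most replicates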;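 note: slope of initial-normalized fluorescence between seconds 10 and 20 after thallium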
# HEK counter2: acts in parental HEK cells, second KCC2 counter-screen | HEK293 parental, thallium flux FluoZin-2 fluorescence slope | shares compounds with Cl transport mod | AID 1718 | thallium flux slope at 10 µM | hit rate 33% among 3,700;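 active = thallium flux slope above the same plate's solvent-control mean plus 3 SD in both duplicate wells; inconclusive = duplicate wells that disagreed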;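 note: run without ouabain in cells lacking the KCC2 cotransporter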
# Numbers stand for hits; n = inactive; u = inconclusive; x = no result given.
SMILES,ROMK primary,INS promoter inh,Lmaj promast,Ins promoter up,WT yeast gro inh,Cl transport mod,KCC2 sec1,KCC2 bumet counter,KCC2 sec2,HEK293 Tl flux,KCC2 ouabain,HEK counter2
CC(/C=C/c1ccccc1)=N/NC(=O)c1cccc(Br)c1,n,n,71.6,n,n,10.5,n,0.0368,n,0.0371,0.0299,0.0136
CCSc1n[nH]c2nc3c(c(=O)n12)C1(CCCC1)Cc1ccccc1-3,x,n,n,n,n,n,x,x,x,x,x,x
Cc1cccc(NC(=O)c2cccnc2)c1,n,n,n,n,n,x,x,x,x,x,x,x
N#Cc1c(NC(=O)c2ccccc2Cl)n(Cc2ccccc2)c2nc3ccccc3nc12,x,x,n,n,n,-4.6,n,n,n,0.0051,0.014,n
O=C(CCc1nnc(-c2ccc3c(c2)OCO3)o1)N1CCC(c2ccc(F)cc2)C1 (stereo not given),n,x,n,x,n,-4.8,n,n,0.022,0.0062,0.014,u
CS(=O)(=O)N(CC(=O)Nc1ccccc1C(=O)N1CCOCC1)c1ccc2c(c1)OCO2,n,n,n,n,n,n,x,x,x,x,x,x
Cc1ccc(S(=O)(=O)NC(=O)Nc2cc(C)ccc2F)cc1,x,n,n,n,n,-10.9,n,u,n,u,n,n
S=C(Nc1ccccc1)Nc1nccs1,x,x,x,n,x,138,0.01,0.084,0.05,0.07,0.069,0.039
Fc1ccc(-c2oncc2-c2nnnn2-c2ccccc2)cc1F,n,n,n,x,n,n,x,x,x,x,x,x
CCCCSc1nnc2nc(C)cc(C)n12,n,x,n,n,n,n,x,x,x,x,x,x
S=C(N/N=C/c1ccccc1Cl)Nc1cccc(Cl)c1Cl,n,x,x,n,x,7,n,0.045,0.047,0.031,0.048,0.026
O=C(Nc1ccc2nc3n(c(=O)c2c1)CCCC3)c1cc([N+](=O)[O-])ccc1F,x,n,100.3,n,n,-3.05,n,n,n,u,n,n
COCCCNCC(=O)Nc1ccc(OC(F)(F)F)cc1,x,n,n,x,n,3.6,n,n,n,n,n,n
Cc1ccc(NC(=O)CCC(=O)NNC(=S)Nc2ccccc2)c(C)c1,x,n,n,n,n,n,x,x,x,x,x,x
COc1ccc(Cl)cc1C(=O)CSc1nc(N)cc(N)n1,n,x,n,n,n,-8.65,n,n,n,n,n,n
CC(C)(C)NC(=O)C(c1ccc(F)cc1)N(Cc1ccccc1Cl)C(=O)c1ccn[nH]1 (stereo not given),n,n,n,n,n,n,x,x,x,x,x,x
Cc1cc(C)c2sc(N(CCN(C)C)C(=O)c3cc(Cl)sc3Cl)nc2c1,n,n,n,n,n,n,x,x,x,x,x,x
O=C(N/N=C/c1ccc([N+](=O)[O-])o1)c1sc2ccccc2c1Cl,x,x,x,n,x,16.8,0.0185,0.102,n,0.0192,0.0537,0.0118
Cc1ccc(NC(=O)Cc2ccc(F)cc2)cc1,n,n,n,n,n,2.6,n,n,n,n,n,n
COc1cc(OC)c(C(=O)/C=C/c2ccccc2)c(O)c1O,x,x,x,n,x,-1.5,n,u,0.026,n,u,n
COc1ccccc1-c1nnc2sc(COc3ccccc3)nn12,n,n,n,n,n,n,n,u,0.024,0.00636,0.0148,u
COCC(=O)Nc1cc(C(=O)Nc2cccc(C)c2C)ccc1Cl,n,n,n,n,n,n,x,x,x,x,x,x
